Experimental findings from ChEMBL document CHEMBL3433997, “St. Jude Leishmania screening dataset” (2016) are described below.

Type in all cases: functional
Assay [1] addresses Solute carrier family 2, facilitated glucose transporter member 1 (Homo sapiens) (UniProt P11166). The assay can be described thus: ST_JUDE_LEISH: Cytotoxicity at 2uM final concentration against transgenic Leishmania Mexicana promastigotes LmGLUT1 that are glucose transport deficient and complemented with the human glucose transporter GLUT1. Activity is measured by DNA content using SYBR green in vitro.

In assay [2] the target is Hexose transporter 1 (Plasmodium falciparum) (UniProt O97467). The assay can be described thus: ST_JUDE_LEISH: Cytotoxicity at 2uM final concentration against transgenic Leishmania Mexicana promastigotes LmPfHT that are glucose transport deficient and complemented with the Plasmodium falciparum hexose transporter. Activity is measured by DNA content using SYBR green in vitro.

Assay [3] deals with Glucose transporter (Leishmania mexicana) (UniProt O61059). The assay can be described thus: ST_JUDE_LEISH: Cytotoxicity at 2uM final concentration against transgenic Leishmania Mexicana promastigotes LmGT2 that are glucose transport deficient and complemented with the L. Mexicana glucose transporter 2. Activity is measured by DNA content using SYBR green in vitro.

Sequence of Solute carrier family 2, facilitated glucose transporter member 1 (Homo sapiens) (P11166 whole entry): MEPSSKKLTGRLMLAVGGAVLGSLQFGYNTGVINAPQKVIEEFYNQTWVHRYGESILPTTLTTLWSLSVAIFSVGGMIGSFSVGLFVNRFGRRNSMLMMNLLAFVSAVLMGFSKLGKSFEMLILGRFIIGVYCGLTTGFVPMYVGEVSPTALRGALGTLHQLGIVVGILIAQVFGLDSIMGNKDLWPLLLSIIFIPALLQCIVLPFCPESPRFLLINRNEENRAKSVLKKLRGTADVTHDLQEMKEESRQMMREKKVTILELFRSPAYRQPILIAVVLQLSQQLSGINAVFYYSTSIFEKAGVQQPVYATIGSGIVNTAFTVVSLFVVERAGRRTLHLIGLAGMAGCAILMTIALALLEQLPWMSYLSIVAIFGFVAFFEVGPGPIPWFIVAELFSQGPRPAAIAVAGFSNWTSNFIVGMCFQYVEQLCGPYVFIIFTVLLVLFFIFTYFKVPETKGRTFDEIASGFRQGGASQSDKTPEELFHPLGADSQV

In the case of `CCOc1cc(C)ccc1C1CCN(CCCCNC(=O)c2ccc(-c3ccc(Cl)cn3)cc2)CC1`, the inhibition in assay [1] was 1.1%; in assay [2] it was -0.06%; in assay [3], -0.83%.
As for `O=C(Nc1ccc(F)cc1)N1CCCN(c2ccnc3cc(Cl)ccc23)CC1`, the values for the inhibition in assay [1], in assay [2] and in assay [3] were 0.02%, 0.34% and 1.11%, respectively.
In the same order, the values of `CCc1ccc(CN2CCC(CNC(=O)c3cc(-c4cccc(F)c4)cs3)C2)cc1` (stereo not given) are -0.39%, 1.94% and 1.42%.
In the same order, the values of `N#Cc1cccc(C(=O)N2CCOC(CCN3CCC(c4ccccc4)CC3)(c3ccc(Cl)c(Cl)c3)C2)c1` (stereo not given) are 4.51%, 2.24% and 2.33%.
In the same order, the values of `CNCC(C)(C)c1nc(-c2ccc(Cl)c(O)c2)c(-c2ccncc2)[nH]1` are -1.98%, -1.37% and -3.28%.
For `COc1ccc(-c2cccc(NC(=O)c3cccc(Cl)c3)c2)cc1CNC(C)C`, the inhibition in assay [1] is 1.6%; in assay [2], -0.57%; in assay [3] it was 1.24%.
Consider `O=C(NC1CCCc2ccccc21)[C@@H]1CCCN1C(=O)c1ccc(O)c(-c2ccc(Cl)c(Cl)c2)c1` (stereo not given in full), for which the inhibition in assay [1] was 0.06%; in assay [2] it was -0.61%; in assay [3], -0.01%.
In the same order, the values of `O=c1cc(NCCCN(Cc2cc3c(Cl)cc(Cl)cc3[nH]2)Cc2cc3c(Cl)cc(Cl)cc3[nH]2)[nH]c2ccccc12` are 9.06%, 9.4% and 7.31%.
In the same order, the values of `CCNc1cc(C(=O)N[C@@H](Cc2ccccc2)[C@H](O)CNC23CC4CC(CC(C4)C2)C3)cc(N2CCCCS2(=O)=O)c1` are 3.41%, 3.36% and -0.1%.
In the same order, the values of `O=C1CCCN1CCCNCc1cccc(-c2cccc(-c3nc4cc(C(F)(F)F)ccc4[nH]3)c2)c1` are 4.47%, 3.94% and 4.37%.
Consider `COc1ccc(F)cc1-c1ccccc1CNC(=O)c1cnn(-c2ccc([N+](=O)[O-])cc2)c1C(F)(F)F`, for which the inhibition in assay [1] turned out to be 2.16%; in assay [2], 2.84%; in assay [3], 4.07%.
In the same order, the values of `NC(=O)c1cccc(C(=O)Nc2cccc(-c3csc(-c4nc5ccccc5[nH]4)c3)c2)c1` are 2.68%, 2.2% and 2.09%.
As to `Cn1c(-c2ccccc2)cc2c3c(N)nc(N)nc3ccc21`, the inhibition came out at 105% in assay [1], 104% in assay [2] and 98.2% in assay [3].
In the same order, the values of `CC1(C)NC(N)=NC(=N)N1OCc1nc(N)nc(Nc2ccccc2)n1` are 5.43%, 5.4% and 5.9%.
In the same order, the values of `Cc1cccc2nc(-c3ccc(-c4ccc(NC(=O)C5CCN(C)CC5)cc4)cc3)[nH]c12` are 3.08%, 5.28% and 1.38%.
As to `O=C(/C=C/c1ccsc1)N1CCC(CCN2CCC(c3c[nH]c4ccccc34)CC2)CC1`, the inhibition in assay [1] amounted to 2.34%; in assay [2] it was 3.57%; in assay [3], 6.24%.
In the same order, the values of `CCc1cn2c3c(cc(C(=O)N[C@@H](Cc4ccccc4)[C@H](O)CNCc4ccccc4C)cc13)N(C)S(=O)(=O)CC2` are 3.43%, 2.3% and 1.96%.
In the same order, the values of `COc1ccc(CNC2Cc3ccccc3C2)cc1-c1ccc(S(=O)(=O)NCCc2ccccn2)s1` are 0.76%, 0.03% and 2.04%.
In the same order, the values of `CCCNC(=O)C1CCN(C(c2ccccc2)c2ccc(Cl)c(Cl)c2)CC1` (stereo not given) are 4.42%, 5.75% and 3%.
In the case of `Cc1cc(N(C)C)nc(Nc2ccc(NC(=O)c3c(F)cccc3Cl)cc2)n1`, the inhibition in assay [1] was 7.36%; in assay [2] it was 7.84%; in assay [3] it was -0.01%.
For `O=C(C1CCN(C(c2ccccc2)c2ccc(Cl)c(Cl)c2)CC1)N1CC=CC1` (stereo not given), the inhibition in assay [1] was 0.54%; in assay [2], 3.99%; in assay [3], -0.23%.
In the same order, the values of `CCCC(C)NC[C@@H](O)[C@H](Cc1ccccc1)NC(=O)c1cc(NCC)cc(N2CCCCS2(=O)=O)c1` (stereo not given in full) are 0.32%, 0.76% and -2.92%.
In the same order, the values of `O=C(Nc1ccc(OC2CCN(Cc3ccc(F)cc3)C2)c(Cl)c1)c1ccco1` (stereo not given) are 3.67%, 3.44% and 3.01%.
In the same order, the values of `CN(C)c1ccc(CN2CCC(CNC(=O)c3cc(-c4cccc(C(F)(F)F)c4)cs3)C2)cc1` (stereo not given) are 2.15%, 1.34% and 1.72%.
In the case of `Nc1nccc(-c2ccc3c(/C=C/c4ccccc4)cnc(N)c3c2)n1`, the inhibition is 18.2% in assay [1], 24.5% in assay [2] and 0.5% in assay [3].
In the same order, the values of `COc1cc(N)c(Cl)cc1C(=O)NC1CCC(NCC2CCCCC2)CC1` (stereo not given) are 2%, 1.99% and 1.15%.
In the same order, the values of `N=C(N)NC(=O)Nc1cc(Br)c(Br)c(Br)c1` are 3.42%, 3.17% and 1.74%.
In the same order, the values of `CCc1cc2c(cc1CC)CC(NC[C@@H](O)c1ccc(O)c3[nH]c(=O)ccc13)C2` are 1.34%, 1.76% and 2.1%.
For the compound `CN(CCCCNC(=O)/C=C/c1ccccc1)C1CC2(CCN(C(=O)OC(C)(C)C)CC2)c2ccccc21` (stereo not given), the inhibition in assay [1] was 3.4%; in assay [2], 3.28%; in assay [3], 1.67%.
In the same order, the values of `CC[C@H](C)CNC(=O)c1ccnc(-c2ccc(CNC3Cc4ccccc4C3)cc2)c1` are 0.15%, 0.08% and -0.69%.
In the same order, the values of `CC(C)(C)c1ccc(CN2CCC(CNC(=O)c3cc(-c4cccc(Cl)c4)cs3)C2)cc1` (stereo not given) are 16.7%, 3.66% and 1.5%.
On to `O=C(NCc1ccc(F)cc1)Nc1ccc(-c2ccc(-c3nc4ccccc4[nH]3)cc2)cc1`, for which the inhibition in assay [1] was 1.28%; in assay [2], -0.46%; in assay [3] it was 0.75%.
In the same order, the values of `FC(F)(F)COc1c(CNCCCCCCNCc2ccc3ccccc3c2OCC(F)(F)F)ccc2ccccc12` are 87.7%, 95.5% and 104%.
In the same order, the values of `O=[N+]([O-])c1cccc(NC(=S)N2CCCN(Cc3ccc(Cl)cc3Cl)CC2)c1` are 2.36%, 3.32% and 3.01%.
In the same order, the values of `O=C(N[C@@H](Cc1ccccc1)[C@H](O)CNC1CCOCC1)c1cc(C2CCCC2)cc(N2CCCCS2(=O)=O)c1` are 3.67%, 3.81% and 4.01%.
For `CCCCCOc1c(CCC)cc(Cc2cnc(N)nc2N)cc1CCC`, the inhibition in assay [1] stood at 14.7%; in assay [2], 12.3%; in assay [3], 4.12%.
Take `C#CCOc1ccccc1CN1CCC(N2CCc3cc(NC(=O)c4cc(C)on4)ccc32)C1` (stereo not given): the inhibition in assay [1] is 2.61%; in assay [2], 1.64%; in assay [3], 4.74%.
In the same order, the values of `CCN(CC)/C(=N\C(=N)NCCCCCCNC(=N)/N=C(\Nc1ccc(Cl)cc1)N(CC)CC)Nc1ccc(Cl)cc1` are 0.25%, -0.21% and -0.92%.
In the same order, the values of `C#CCCC(=O)Nc1cccc(-c2cccc(-c3nc4cc(C(F)(F)F)ccc4[nH]3)c2)c1` are -2.22%, 1.99% and 1.42%.
In the same order, the values of `COc1ccc2c(OC)c(CNCCCCCCNCc3ccc4cc(OC)ccc4c3OC)ccc2c1` are 106%, 107% and 107%.
Regarding `CC1(C)N=C(N)N=C(N)N1c1ccc(Br)cc1`, the inhibition in assay [1] turned out to be 0.61%; in assay [2], 1.29%; in assay [3] it was 3.63%.
Regarding `O=C(Nc1cccc(Cl)c1)c1cnc(N2CCN(c3ccncc3)CC2)c(Cl)c1`, the inhibition in assay [1] turned out to be 23.4%; in assay [2], 42%; in assay [3] it was 12.7%.
In the same order, the values of `N=C(N)c1cccc(OCCCOc2cccc(NC(=O)Nc3ccc([N+](=O)[O-])cc3)c2)c1` are 4.46%, 3.16% and 2.32%.
In the same order, the values of `COc1ccccc1C1CCN(CCCCNC(=O)c2ccc(/C=C/c3cc(Cl)cc(Cl)c3)cc2)CC1` are 2.68%, 2.81% and 1.77%.
In the same order, the values of `CCOc1c(C)cc(C(F)(F)F)cc1CNCCCNc1cc(=O)c2ccccc2[nH]1` are 5.27%, 5.03% and 5.79%.
For `CCN(CC)CCN1C(=O)c2oc3ccc(F)cc3c(=O)c2C1c1cccc(Cl)c1` (stereo not given), the results for the inhibition in assay [1], in assay [2] and in assay [3] were -2.07%, 2.22% and 4.25%, respectively.
On to `CC(C)NCC(O)COc1ccc(Cc2ccc(OCC(O)CNC(C)C)cc2)cc1` (stereo not given), for which the inhibition in assay [1] was -0.23%; in assay [2], 0.19%; in assay [3], -0.55%.
In the same order, the values of `COc1ccc2nccc([C@@H](O)CN3CCC(NC(=O)/C=C/c4ccc5ccccc5n4)CC3)c2c1` are 15.2%, 13.2% and 7.42%.
In the same order, the values of `CO/C(=C\C=C\c1cc2cc(Cl)c(Cl)cc2[nH]1)C(=O)NCCN1CCCCC1` are 0.85%, 1.14% and 0.35%.
In the same order, the values of `Cc1[nH]c(C)c(-c2csc3ccccc23)c(=O)c1Cl` are 5.32%, 5.33% and 3.61%.
For the compound `O=C(CNCC1CCCCC1)Nc1cc(C(F)(F)F)ccc1Cl`, the values for the inhibition in assay [1], in assay [2] and in assay [3] were 1.93%, 0.51% and 1.07%, respectively.
For `Cc1cc(NC(=O)CCCN2CCN(c3cccc(Cl)c3Cl)CC2)ccc1N1CCN(C(C)C)CC1`, the inhibition was 9.52% in assay [1], 5.3% in assay [2] and 4.97% in assay [3].
In the same order, the values of `O=C(Cc1ccccc1)NC(Nc1ccc([N+](=O)[O-])cc1)C(Cl)(Cl)Cl` (stereo not given) are -0.19%, 1.43% and 0.18%.
In the same order, the values of `COc1cc2nc(NCC3CCN(c4nc(N)c5cc(OC)c(OC)cc5n4)CC3)nc(N)c2cc1OC` are 3.62%, 2.73% and 3.28%.
In the same order, the values of `CC(C)c1ccc(C(NC(=O)C2CCCCC2)c2ccc3cccnc3c2O)cc1` (stereo not given) are -0.43%, -0.57% and -1%.
